High-throughput results deposited in PubChem BioAssay by several laboratories.
Shown are actives, neighbours in structure and some others; about 2.2% of the full set was active somewhere.
HIF activator: HIF pathway transcriptional activation. U2OS HRE-luciferase reporter, luminescence; normalized: DMSO 0%, desferrioxamine 100%. activation, % at 7.5 µM (by protocol). 0.32% of 300,000 active;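 active = mean activation of at least 10% of the iron chelator positive control signal, with at least half of replicates also reaching 10%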
AI-2 QS mod: Vibrio harveyi AI-2 quorum sensing modulation. Vibrio harveyi JMH597 AI-2 luminescence/OD600 ratio, 9 h; stronger effect = lower value; strain lacks LuxN and CqsS sensors; 0 = neutral-control median. 0.4% of 300,000 active. activity change, % at 7.5 µM; in the data active = activity change below about -75%, passing the limit was not always enough;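 also: luminescence divided by OD600 gain over 9 h not by final OD600 alone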
VLA-4 inh: inhibition in a human VLA-4 binding assay. AID 2557. inhibition, % (about 7 µM as worked out from the volumes in the protocol). 0.2% of 330,000 active. VLA-4 expressing cells, ligand binding flow cytometry. P13612; in the data active = inhibition above about 50%
Target sequence (P13612 whole entry, looked up): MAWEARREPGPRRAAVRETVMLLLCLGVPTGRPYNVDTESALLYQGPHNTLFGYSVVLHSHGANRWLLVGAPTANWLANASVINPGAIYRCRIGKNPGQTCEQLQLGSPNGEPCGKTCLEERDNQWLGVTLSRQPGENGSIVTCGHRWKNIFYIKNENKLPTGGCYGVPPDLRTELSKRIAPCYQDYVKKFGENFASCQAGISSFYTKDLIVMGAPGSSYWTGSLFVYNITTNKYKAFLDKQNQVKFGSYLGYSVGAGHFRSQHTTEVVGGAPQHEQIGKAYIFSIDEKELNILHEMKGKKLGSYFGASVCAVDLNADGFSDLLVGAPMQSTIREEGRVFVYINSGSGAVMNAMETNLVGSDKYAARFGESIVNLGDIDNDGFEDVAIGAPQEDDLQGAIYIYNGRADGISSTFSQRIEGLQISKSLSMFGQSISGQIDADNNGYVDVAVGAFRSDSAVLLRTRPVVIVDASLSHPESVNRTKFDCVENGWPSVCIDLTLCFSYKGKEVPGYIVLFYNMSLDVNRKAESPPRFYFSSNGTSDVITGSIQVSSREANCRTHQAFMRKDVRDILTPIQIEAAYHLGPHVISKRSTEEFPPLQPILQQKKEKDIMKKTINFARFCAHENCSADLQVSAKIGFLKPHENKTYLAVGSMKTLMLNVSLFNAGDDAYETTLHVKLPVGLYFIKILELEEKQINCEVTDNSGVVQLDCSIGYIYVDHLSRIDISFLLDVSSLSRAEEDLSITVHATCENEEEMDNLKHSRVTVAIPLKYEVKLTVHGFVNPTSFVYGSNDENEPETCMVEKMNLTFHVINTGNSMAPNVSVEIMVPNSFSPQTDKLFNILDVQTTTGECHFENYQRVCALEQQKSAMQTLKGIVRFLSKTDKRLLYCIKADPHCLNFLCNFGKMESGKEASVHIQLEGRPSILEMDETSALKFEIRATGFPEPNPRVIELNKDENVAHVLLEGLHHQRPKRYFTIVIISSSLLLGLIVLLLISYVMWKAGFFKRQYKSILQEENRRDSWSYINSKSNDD
CHT inh: inhibitors of human choline transporter CHT; Q9GZV3; CHT-expressing cells, membrane potential dye, choline response; stronger effect = lower value; B-score at 10 µM; 0.86% of 310,000 active; AID 488975;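 active = B-score over 3 SD under the library average, and starting fluorescence ratio not unusually high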;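 also: choline stimulus applied at its EC90 after an EC20 pre-addition; B-score computed on integrated fluorescence ratio after choline addition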
CHT allo act: allosteric activators of human choline transporter CHT; CHT-expressing cells, membrane potential dye, choline EC20; stronger effect = higher value; LV-AA mutant CHT in HEK293 cells; B-score at 10 µM; AID 488977; 0.49% of 310,000 active;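 active = initial fluorescence not abnormally high and integrated response B-score, plate-corrected, over 3 SD above library mean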
Platelet DG rel: platelet dense granule release activity | human platelet-rich plasma, SFLLRN dense granule ATP release, luminescence | inhibition, %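 (compounds screened at 7.5 µM in platelet-rich plasma)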 | 0.22% of 300,000 active | AID 1663;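 active = mean replicate score, as percent of positive control, at or above 50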
Numbers without * were called inactive; i = inactive; x = not tested or not shown.

SMILES	HIF activator	AI-2 QS mod	VLA-4 inh	CHT inh	CHT allo act	Platelet DG rel
COc1ccc(NC(=O)CSc2nnc(C)n2Cc2ccccc2)cc1	0	9	-4	i	i	0
O=C(NNc1nc2ccccc2s1)c1ccc(F)cc1	x	-77*	0	i	i	4
O=C(COc1ccc(/C=N/NC(=O)c2ccncc2)cc1)Nc1ccc([N+](=O)[O-])cc1	0	19	-3	i	i	10
COc1ccc(-c2ccc(SC)nn2)cc1	-5	38	13	i	i	57*
COc1ccc(/C=N/Nc2nnc(-c3ncc[nH]3)c3ccccc23)cc1	4	27	2	i	i	18
Cc1cc(C)c2c(CN3CCOCC3)cc(=O)oc2c1	0	4	7	i	i	-10
O=C1C(NS(=O)(=O)c2cccs2)=C(N2CCN(Cc3ccccc3)CC2)C(=O)c2ccccc21	-1	24	7	-5.5*	i	10
Cc1ccc(NC(=O)c2ccc(Cl)c(S(=O)(=O)N3CCCCCC3)c2)nc1	0	19	19	i	i	0
CC(Oc1ccc(Br)cc1)C(=O)Nc1ccc(S(=O)(=O)N(C)C2CCN(C)CC2)cc1 (centres undefined)	2	14	-1	i	7.1*	-40
CCN(CCNCC(O)COc1ccccc1C(C)C)c1cccc(C)c1 (centres undefined)	2	34	20	i	i	0
COc1cc(/C=C(/C#N)C(=O)Nc2ccc(C)cc2)ccc1Oc1nc(Cl)ncc1F	0	29	10	i	i	-7
COc1ccc2[nH]cc(CCNC(=O)COc3ccc4ccc(=O)oc4c3)c2c1	0	32	22	i	i	-4
Oc1cccc(/C=N/Nc2nn3cnnc3c3ccccc23)c1	0	26	0	i	i	57*
O=C(O)c1cc(O)c2c(c1)[C@@H]([C@H]1c3cc(C(=O)O)cc(O)c3C(=O)c3c(O[C@@H]4O[C@H](CO)[C@@H](O)[C@H](O)[C@H]4O)cccc31)c1cccc(OC3O[C@H](CO)[C@@H](O)[C@H](O)[C@H]3O)c1C2=O (some centres undefined)	-1	17	57*	i	i	-4
CCc1cc2c(=O)[nH]c(-c3ccccn3)nc2s1	11*	65	-17	i	i	8
Cc1cc(C)c2c(c1)-c1cc(C)nn1C(c1ccc3c(c1)OCO3)N2 (centres undefined)	0	23	40	i	i	-2
CCCN=Cc1ccc(O)cc1	0	12	1	i	i	9
CC[C@]12c3[nH]c4ccccc4c3CCN1C(=O)C(CC(=O)NCCCn1ccnc1)C[C@@H]2C(=O)N1CCN(C(=O)c2ccco2)CC1 (some centres undefined)	x	x	-12	x	x	x
CSc1nc(N)n2nc(-c3ccc(Cl)cc3)cc2n1	1	10	21	i	i	67*
CCn1c(CC(=O)Nc2ccc(F)cc2)nnc1SCC(=O)NC1CCCC1	-1	3	12	i	i	7
Clc1ccc(-c2nnc(SCc3nc(-c4ccccc4)no3)o2)cc1	0	22	-5	i	i	7
O=C(C[n+]1ccn(CCCNP2(=O)C=C(c3ccccc3)OC(c3ccccc3)=C2)c1)c1cccs1	101*	0	4	i	i	3
O=C1/C(=C/c2ccccn2)SC(=S)N1N1CCOCC1	x	2	0	i	i	x
CCOC(=O)c1ccc(NC(=O)CCc2ccc(C)o2)cc1	0	43	1	i	i	62*
COc1cccc(/C=N/Nc2ccc(C(=O)O)cc2)c1O	-7	14	-12	i	i	95*
SMILES	HIF activator	AI-2 QS mod	VLA-4 inh	CHT inh	CHT allo act	Platelet DG rel
COc1cnn(C(C)(C)C)c(=O)c1Cl	0	17	-1	i	i	6
CCn1ccnc1C(O)c1ccccc1OC (centres undefined)	27*	6	15	i	i	-1
O=C(Nc1ccc(-c2nc3ccc(NC(=O)c4cccs4)cc3[nH]2)cc1)c1cccs1	x	17	7	i	i	-3
COC(=O)c1ccc(COc2ncnc3c(Cl)cc(Cl)cc23)o1	1	-79*	-4	i	i	2
CC1CC(C)CN(C(=O)c2nn(C)c3c2CSc2ccccc2-3)C1 (centres undefined)	0	10	22	i	i	1
O=C(CCc1ccccc1)NC(c1cccs1)c1cc(Cl)c2cccnc2c1O (centres undefined)	102*	46	x	x	x	5
O=C(CNC(=O)c1cccs1)N/N=C/c1c(F)cccc1Cl	0	-68	-11	i	i	-6
O=S(=O)(Oc1ccccc1N1CCCCC1)c1ccccc1	0	14	-16	i	i	0
Nc1ccc(N(CCO)CCO)cc1	0	44	-35	i	i	8
CCCCN(C(=O)CC1OC(=O)c2ccccc21)c1c(N)n(CCCC)c(=O)[nH]c1=O (centres undefined)	-1	10	-2	i	i	-3
C=C(C)CSc1nc2sc3c(c2c(=O)n1-c1ccccc1)CCN(C)C3	1	3	-10	i	i	1
COc1ccc(N2CCN(c3oc(Cc4ccccc4)nc3C#N)CC2)cc1	0	27	16	i	i	0
Cc1ccc(CCC(=O)Nc2ccc(C)c(C)c2)o1	0	-79*	7	i	i	-4
O=C(Nc1ccc(Cl)cc1)Nc1ccccc1NS(=O)(=O)c1cccs1	0	36	4	i	i	-2
CCCCC(=O)NC(c1ccccc1)c1ccc2cccnc2c1O (centres undefined)	48*	x	-6	i	i	-1
O=C(COC(=O)/C=C/c1cn(-c2ccccc2)nc1-c1ccc2c(c1)OCCO2)NC1CCS(=O)(=O)C1 (centres undefined)	0	15	-6	i	i	52*
Cn1c(CNC(=O)c2ccc(Cl)cc2)nnc1SCC(=O)NC1CCCC1	-1	24	11	i	i	1
COc1ccc(-c2c(-c3cc(OC)cc(OC)c3)n(C)c3ccc(-c4ccc(S(N)(=O)=O)cc4)cc23)cc1	x	x	14	x	x	x
CCCn1cc(NC(=O)c2cc(-c3ccccc3)on2)cn1	10*	38	-13	i	i	-16
CS(=O)(=O)c1ncc(Cl)c(C(=O)Nc2ccc3ccccc3c2)n1	-3	8	x	x	x	79*
COc1ccc(S(=O)(=O)Nc2nc3ccccc3nc2Nc2ccc3c(c2)OCO3)cc1	0	6	20	i	i	3
